# Source: the supplement of paper PMC11732987, “Enantioselective OTUD7B fragment discovery through chemoproteomics screening and high-throughput optimisation” (Communications Chemistry, 2025)
# Values without a mark were called inactive.
# Molecular target: T1, VCPIP1 (UniProt Q96JH7)
# T1 sequence (whole entry): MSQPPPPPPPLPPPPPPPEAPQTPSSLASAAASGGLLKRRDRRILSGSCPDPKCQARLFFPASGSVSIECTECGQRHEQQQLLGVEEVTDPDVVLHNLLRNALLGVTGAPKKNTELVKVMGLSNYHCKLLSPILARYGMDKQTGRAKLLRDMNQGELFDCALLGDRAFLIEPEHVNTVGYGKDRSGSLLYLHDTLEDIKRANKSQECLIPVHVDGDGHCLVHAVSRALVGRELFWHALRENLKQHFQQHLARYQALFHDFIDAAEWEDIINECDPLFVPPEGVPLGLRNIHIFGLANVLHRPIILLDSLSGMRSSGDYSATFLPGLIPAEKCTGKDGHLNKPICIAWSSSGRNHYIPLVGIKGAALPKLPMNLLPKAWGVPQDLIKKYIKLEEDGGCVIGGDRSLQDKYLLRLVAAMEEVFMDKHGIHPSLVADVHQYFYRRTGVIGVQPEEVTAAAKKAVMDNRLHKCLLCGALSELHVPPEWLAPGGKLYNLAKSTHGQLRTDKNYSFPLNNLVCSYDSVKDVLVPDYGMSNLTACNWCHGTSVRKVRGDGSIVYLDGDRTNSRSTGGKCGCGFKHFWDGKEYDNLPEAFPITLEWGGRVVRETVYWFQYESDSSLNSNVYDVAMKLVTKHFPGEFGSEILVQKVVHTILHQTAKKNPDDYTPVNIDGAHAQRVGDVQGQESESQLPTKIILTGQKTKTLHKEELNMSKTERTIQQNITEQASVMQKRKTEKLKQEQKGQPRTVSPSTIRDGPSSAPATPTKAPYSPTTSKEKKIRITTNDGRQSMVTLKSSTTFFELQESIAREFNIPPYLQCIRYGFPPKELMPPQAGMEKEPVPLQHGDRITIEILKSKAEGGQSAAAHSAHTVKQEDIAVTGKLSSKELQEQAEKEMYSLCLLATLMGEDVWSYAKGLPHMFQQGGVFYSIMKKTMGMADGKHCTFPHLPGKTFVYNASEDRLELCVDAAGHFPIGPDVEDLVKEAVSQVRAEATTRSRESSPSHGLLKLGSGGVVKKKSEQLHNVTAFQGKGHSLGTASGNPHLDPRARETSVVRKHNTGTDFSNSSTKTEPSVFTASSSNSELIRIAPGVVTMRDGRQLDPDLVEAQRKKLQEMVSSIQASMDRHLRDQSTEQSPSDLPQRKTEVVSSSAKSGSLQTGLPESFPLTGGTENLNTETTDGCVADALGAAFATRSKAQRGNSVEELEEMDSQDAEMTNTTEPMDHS
# Assay: log2 ratio of Biotin-Ahx-Ub-VS probe labelling (fragment/DMSO); higher = less target engagement (more negative = stronger competition), active = hit call of the paper (q ≤ 0.05, log2 ratio ≤ -1)
# Settings: compound concentration: 200 uM; treatment time: 3 h
# Protocol: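 Competitive ABPP in HEK293T cell lysate. Lysates were treated with each chloroacetamide fragment at 200 µM for 3 h, then with Biotin-Ahx-Ub-VS (0.5 µM, 1 h), NeutrAvidin-enriched and analysed by diaPASEF LC-MS/MS. Protein LFQ was median-normalised; average log2 ratio is fragment/DMSO from an unpaired t-test (n=3 treated, n=44 DMSO). Hits: q ≤ 0.05, log2 ratio ≤ -1, unique peptides ≥ 2.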
row,SMILES,log2 ratio of Biotin-Ahx-Ub-VS probe labelling
1,O=C(CCl)NCCC1COCCO1 (stereo not given),-0.791
2,CN(CCC(O)c1ccc(Br)cc1)C(=O)CCl (stereo not given),-2.63 (active)
3,CS(=O)(=O)c1ccc(CNC(=O)CCl)cc1,-1.22 (active)
4,CC1Cc2ccccc2N1C(=O)CCl (stereo not given),-1.3 (active)
5,O=C(CCl)N1CCOC2(CCC2)CC1,-0.287
6,CC1(NC(=O)CCl)CCS(=O)(=O)C1 (stereo not given),-0.848
7,O=C(CCl)N(C1CCCC1)C1CCS(=O)(=O)C1 (stereo not given),-0.0269
8,O=C(CCl)NCCc1cccc2ccccc12,-1.04 (active)
9,O=C(CCl)Nc1ccc2c(c1)OC(F)(F)O2,-1.43 (active)
10,Cc1cccc2nc(CCNC(=O)CCl)cn12.Cl,-1.77 (active)
11,CC(c1ccccc1)N(C)C(=O)CCl (stereo not given),-0.328
12,CC(O)CC1CCN(C(=O)CCl)CC1 (stereo not given),-0.106
13,Cc1ccc(N2CCC(NC(=O)CCl)C2=O)cc1 (stereo not given),-2.9 (active)
14,Cl.O=C(CCl)NCc1ccnc(Oc2ccccc2F)c1,-2.73 (active)
15,O=C(CCl)Nc1nnc(CC(F)(F)F)o1,-0.723
16,Cl.O=C(CCl)NCCN1CCc2ccccc21,-1.9 (active)
17,Cc1nc(-c2cccc(NC(=O)CCl)c2)cs1,-1.87 (active)
18,Cl.Cn1ncc2c1CCCC2NC(=O)CCl (stereo not given),-1.7 (active)
19,Cc1cccc(NC(=O)[C@@H]2CCCN2C(=O)CCl)n1,-0.551
20,CNC(=O)Cn1cc(NC(=O)CCl)cn1,-0.495

row,SMILES,log2 ratio of Biotin-Ahx-Ub-VS probe labelling
1,O=C(CCl)NCc1ccc(N2CCOCC2)c(F)c1,-2.18 (active)
2,O=C(CCl)NCc1cccc(N2CCCC2=O)c1,-1.04 (active)
3,Cl.O=C(CCl)NC1(c2ncccn2)CCC1,-0.136
4,O=C(CCl)N1CCc2ccccc2C(O)C1 (stereo not given),-0.506
5,N#Cc1cnn(-c2ccccc2)c1NC(=O)CCl,-2.18 (active)
6,Cc1cccc(N(CCC#N)C(=O)CCl)c1C,-2.23 (active)
7,Cc1noc(C)c1CNC(=O)CCl,-1.8 (active)
8,CC(NC(=O)CCl)c1ccc2[nH]ncc2c1 (stereo not given),-2.26 (active)
9,Cc1cc(NC(=O)CCl)n(-c2ccccc2)n1,-0.6
10,O=C(CCl)N(C1=CCCCC1)C1CC1,-0.286
11,CCN1C(=O)C2CN(C(=O)CCl)CCN2C1=O (stereo not given),0.103
12,Cl.Cn1cnc2cc(CNC(=O)CCl)ccc21,-1.11 (active)
13,O=C(CCl)N1CCC2(CCC(O)CC2)CC1,-0.183
14,O=C(CCl)N1CCOC2(CCC2)C1,-0.0688
15,Cc1cccc(NC(=O)CCl)c1C,-0.666
16,O=C(CCl)NC1CCC2(CC1)OCCO2,-0.827
17,Cc1nc(CN2CCCN(C(=O)CCl)CC2)no1.Cl,-0.1
18,Cc1cnc2[nH]cc(CCNC(=O)CCl)c2c1,-1.05 (active)
19,Cl.O=C(CCl)N1CC(c2ccc(Br)cn2)C1,-1.3 (active)
20,O=C(CCl)NCc1ccc(Cl)cc1,-1.16 (active)
